Only some compounds are listed: those with a hit (about 4.1% of all), similar ones and a draw of the others.
hgDAF12 agonist – H. glycines DAF-12 receptor agonists, primary screen, cell-based, luminescence, HEK293, GAL4 fusion, UAS-luciferase; activation, % at 6.8 µM; Nuclear hormone receptor DAF-12 (Heterodera glycines), GAL4 fusion; 370,000 tested, 1.8% active; HEK293 GAL4-hgDAF12 UAS-luciferase reporter, agonist luminescence; normalized to butyrate control; AID 687014, 2013;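 active means activation above a cutoff set at the mean of all screened compounds plus 3 SD, cut at about 10% in these data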
hcDAF-12 act – H. contortus DAF-12 nuclear receptor activators, primary screen, cell-based, luminescence, HEK293, lit1-tk-luc reporter | HEK293 hcDAF-12 lit1-tk-luc reporter; 0% DMSO, 100% Δ7-dafachronic acid | activation, % at 6.8 µM | 370,000 tested, 1.4% active | AID 652067, 2013;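 active means activation above the mean of all tested compounds plus 3 SD, cut at about 5.5% in these data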
ssDAF-12 act – S. stercoralis DAF-12 nuclear receptor activators, primary screen, cell-based, luminescence, HEK293, GRIP1 co-expression, lit1-tk-luc; Nuclear hormone receptor DAF-12 (Strongyloides stercoralis); activation, % at 6.8 µM; 370,000 tested, 1% active; HEK293 ssDAF-12/GRIP1 lit1-tk-luc reporter; % of 3 µM dafachronic acid response;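 active means activation above the mean over all tested compounds plus 3 SD, cut at about 0.9% in these data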
DAX1 inh-1 – DAX1 (NR0B1) inhibitors, primary screen, cell-based, HEK293, Gal4-DAX1, luciferase luminescence; HEK293 Gal4-DAX1 luciferase reporter; inhibition, % at 6.75 µM; 340,000 tested, 0.99% active; Nuclear receptor subfamily 0 group B member 1 (Homo sapiens), P51843;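 active means inhibition above the mean over all tested compounds plus 3 SD, cut at about 4.2% in these data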;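 further: inhibition shows as a rise in luminescence from relieved DAX1 repression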
PolyA inh – polyadenylation inhibitors in yeast reporter cells, primary screen, luminescence, S. cerevisiae. S. cerevisiae SKY197-pL101 polyadenylation reporter, beta-gal luminescence; efflux-impaired pdr1/pdr3 knockout yeast; score 100 = 6 SD above DMSO. activity score, % at 12 µM. 300,000 tested, 0.02% active. AID 1875, 2009;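 active means lowest replicate activity score at least 50, where 100 means six control SD above control mean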;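 further: yeast exposed to compound for 9 h at 30 °C; higher score means more reporter readthrough which indicates perturbed polyadenylation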
DAX1 inh-2 – DAX1 (NR0B1) inhibitors on StAR promoter, primary screen, cell-based, luminescence, SF-1 (NR5A1), full-length DAX-1; inhibition, % at 6.8 µM; HEK293T StAR-luciferase reporter, SF-1/DAX-1 repression relief; 370,000 tested, 1.1% active;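 active means inhibition above the mean over all tested compounds plus 3 SD, cut at about 3.6% in these data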;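 further: higher inhibition means more luminescence from relief of DAX-1 repression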
DAX1 inh confirm – DAX1 (NR0B1) inhibitors relieving SF-1 repression, confirmation, cell-based, luminescence, HEK293T, full-length DAX-1, SF-1 activated StAR promoter; shares compounds with DAX1 inh-2; inhibition, % at 6.8 µM; 2,400 tested, 87% active; HEK293T StAR-promoter luciferase reporter, SF-1/DAX-1 repression;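 active means inhibition above the average of every tested compound plus 3 SD, cut at about 3.8% in these data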
SF1 AF2mut Luc – StAR reporter signal changes without DAX1, counter-screen for DAX1 inhibitor project, cell-based, luminescence, AF-2 mutant SF-1, transactivation. shares compounds with DAX1 inh-2. HEK293 StAR-luciferase, SF-1 AF2 mutant. inhibition, % at 6.8 µM. 2,400 tested, 78% active. AID 652136, 2013;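 active means inhibition above the mean of all tested compounds plus 3 SD, cut at about 3% in these data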
LXR ag – LXR agonists, Gal4 luciferase reporter, confirmation, counter-screen for hcDAF-12 agonist project, cell-based, luminescence, HEK293, H. contortus campaign; shares compounds with hcDAF-12 act; HEK293 Gal4-LXR tk-luc reporter, 24 h; normalized: DMSO 0%, positive control 100%; activation, % at 6.8 µM; 3,400 tested, under 10 active;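 active means mean percent activation of the reporter above a cutoff set as the average over tested compounds plus their standard deviation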
Target sequence (P55055 whole entry, looked up, the tested form may be a part): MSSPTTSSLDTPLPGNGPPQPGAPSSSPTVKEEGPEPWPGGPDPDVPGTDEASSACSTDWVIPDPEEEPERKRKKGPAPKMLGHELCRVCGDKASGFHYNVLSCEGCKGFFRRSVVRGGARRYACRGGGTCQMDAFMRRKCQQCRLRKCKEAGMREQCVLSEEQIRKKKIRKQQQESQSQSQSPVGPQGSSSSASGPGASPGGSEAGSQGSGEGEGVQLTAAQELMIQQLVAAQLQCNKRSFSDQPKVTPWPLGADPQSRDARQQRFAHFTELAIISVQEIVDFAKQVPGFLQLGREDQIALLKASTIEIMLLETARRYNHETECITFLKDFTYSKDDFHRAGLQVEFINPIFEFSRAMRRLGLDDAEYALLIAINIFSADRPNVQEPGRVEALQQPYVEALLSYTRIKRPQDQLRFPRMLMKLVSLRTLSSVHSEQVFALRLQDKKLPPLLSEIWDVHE
hcDAF12 ag – H. contortus DAF-12 receptor agonists, confirmation, cell-based, luminescence, HEK293, lit1-tk-luc, triplicate; 3,400 tested, 61% active; shares compounds with hcDAF-12 act; HEK293 hcDAF-12 lit1-tk-luc reporter; % of Δ7-dafachronic acid response; activation, % at 6.8 µM;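 active means mean activation across triplicate tests above the threshold derived from the earlier primary screen, cut at about 5.5% in these data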
hgDAF12 ag – H. glycines DAF-12 receptor agonists, confirmation, cell-based, luminescence, HEK293, GAL4-LBD fusion | shares compounds with hgDAF12 agonist | HEK293 GAL4-hgDAF12 luciferase reporter, agonist mode; percent of butyrate response | activation, % at 6.8 µM | 3,300 tested, 80% active;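 active means mean activation over triplicate wells above the hit cutoff derived from the earlier primary screen, cut at about 11% in these data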
LXRb DAF12 ctr – LXR agonists, Gal4 luciferase reporter, confirmation, counter-screen for hgDAF-12 agonist project, cell-based, luminescence, HEK293, H. glycines campaign. shares compounds with hgDAF12 agonist. 3,300 tested, under 10 active. activation, % at 6.8 µM. 24 h. AID 743051, 2013;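 active means mean activation of the triplicate above a set limit carried over from the primary screen, none filed active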
A number is an active result; 0 = inactive; - = no result shown.

SMILES	hgDAF12 agonist	hcDAF-12 act	ssDAF-12 act	DAX1 inh-1	PolyA inh	DAX1 inh-2	DAX1 inh confirm	SF1 AF2mut Luc	hgDAF12 ag	LXRb DAF12 ctr	others
Cc1cnc(NC(=O)COc2ccc3c(c2)CCC3)s1	25.2	6.1	1.3	0	0	13.5	13.8	5.3	24.6	0
COC(=O)[C@]12C[C@H](CC(=O)N3CCN(C(=O)C4CC4)CC3)C(=O)N(Cc3ccc(Cl)cc3Cl)C1=C[C@H](C1CCCC1)O[C@@H]2C	0	0	0	-	-	0	-	-	-	-
CC1CCCN(C(=O)c2ccc(-c3ccccc3Cl)o2)C1 (stereo not given)	18	0	0	0	0	7.8	12	6.3	15	0
O=C(Nc1nc2ccc(Cl)cc2s1)c1ccc(Br)o1	0	0	0	0	0	0	-	-	-	-
CN(C)c1ccc(-c2nnc(-c3cccs3)o2)cc1	20	0	0	4.4	0	5.8	15	5.9	17	0
COc1ccc(S(N)(=O)=O)cc1C(=O)NC1CCCc2ccccc21 (stereo not given)	0	0	0	0	0	0	-	-	-	-
CC(C)CNC(=O)OCc1cn(Cc2ccccc2F)nn1	0	0	0	-	-	0	-	-	-	-
O=C(Nc1nccs1)c1cncc(Br)c1	14.8	7.9	0	0	0	6.3	7.6	6.3	10.8	0	LXR ag=0;hcDAF12 ag=6.0
CC1C2CC(C/C2=N/NC(=O)c2cccs2)C1(C)C (stereo not given)	13	0	0	0	0	5.0	0	0	0	0
Cc1cc(N)n2nc(-c3ccccc3)cc2n1	20	12	1.7	0	0	5.8	16	8.2	19	0	LXR ag=0;hcDAF12 ag=6.9
CCCC1CCC2(CCCN2CCOC(=O)Nc2ccc(OC)cc2)CC1 (stereo not given)	0	0	0	-	-	-	-	-	-	-
c1ccc(N=Nc2ccc(C3=NCCO3)cc2)cc1	18	7.9	0	0	-	11	19	9.0	16	0	LXR ag=0;hcDAF12 ag=0
COc1cc(-c2nnc(SCC(=O)NN=Cc3c[nH]c4ccccc34)n2-c2ccccc2)cc(OC)c1OC	0	0	0	-	-	0	-	-	-	-
CC(=O)c1ccc(NC(=O)Nc2ccc(Cl)cc2)cc1	14.9	7.1	0	0	0	6.5	6.6	5.8	16.4	0	LXR ag=0;hcDAF12 ag=7.4
Cn1c(NC(=O)c2ccccc2)nc(Cc2ccccc2)c1Cc1ccccc1	0	0	0	-	-	0	-	-	-	-
Clc1ccc(-c2csc(NCC3CCCO3)n2)cc1 (stereo not given)	15.2	0	0.9	-	-	5.1	7.8	4.3	13.3	0
O=C(CS(=O)(=O)Cc1ccccc1)Nc1nc2c(s1)CCCC2	0	0	0	0	0	0	-	-	-	-

From PubChem
